Tests used:
Assay in all cases: log2 ratio of Biotin-Ahx-Ub-VS probe labelling (fragment/DMSO); higher = less target engagement (more negative = stronger competition), active = hit call of the paper (q ≤ 0.05, log2 ratio ≤ -1)
Settings in all cases: compound concentration: 200 uM; treatment time: 3 h
UniProt O00507 = biological target: UniProt O00507
In short: (§1)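 In triplicate, 495 µg of HEK293T lysate per sample was incubated with fragment at 200 µM or vehicle for 3 h. Biotin-Ahx-Ub-VS was then added to 0.5 µM final for 1 h, and labelled DUBs were captured with NeutrAvidin, digested with LysC and trypsin, and measured by diaPASEF LC-MS/MS. Data are average log2 fragment/vehicle ratios by unpaired t-test from global-median-normalised Spectronaut label-free quantities, restricted to proteins with ≥2 unique peptides.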

UniProt P51784 = biological target: UniProt P51784
Chain of UniProt P51784 (P51784 whole entry): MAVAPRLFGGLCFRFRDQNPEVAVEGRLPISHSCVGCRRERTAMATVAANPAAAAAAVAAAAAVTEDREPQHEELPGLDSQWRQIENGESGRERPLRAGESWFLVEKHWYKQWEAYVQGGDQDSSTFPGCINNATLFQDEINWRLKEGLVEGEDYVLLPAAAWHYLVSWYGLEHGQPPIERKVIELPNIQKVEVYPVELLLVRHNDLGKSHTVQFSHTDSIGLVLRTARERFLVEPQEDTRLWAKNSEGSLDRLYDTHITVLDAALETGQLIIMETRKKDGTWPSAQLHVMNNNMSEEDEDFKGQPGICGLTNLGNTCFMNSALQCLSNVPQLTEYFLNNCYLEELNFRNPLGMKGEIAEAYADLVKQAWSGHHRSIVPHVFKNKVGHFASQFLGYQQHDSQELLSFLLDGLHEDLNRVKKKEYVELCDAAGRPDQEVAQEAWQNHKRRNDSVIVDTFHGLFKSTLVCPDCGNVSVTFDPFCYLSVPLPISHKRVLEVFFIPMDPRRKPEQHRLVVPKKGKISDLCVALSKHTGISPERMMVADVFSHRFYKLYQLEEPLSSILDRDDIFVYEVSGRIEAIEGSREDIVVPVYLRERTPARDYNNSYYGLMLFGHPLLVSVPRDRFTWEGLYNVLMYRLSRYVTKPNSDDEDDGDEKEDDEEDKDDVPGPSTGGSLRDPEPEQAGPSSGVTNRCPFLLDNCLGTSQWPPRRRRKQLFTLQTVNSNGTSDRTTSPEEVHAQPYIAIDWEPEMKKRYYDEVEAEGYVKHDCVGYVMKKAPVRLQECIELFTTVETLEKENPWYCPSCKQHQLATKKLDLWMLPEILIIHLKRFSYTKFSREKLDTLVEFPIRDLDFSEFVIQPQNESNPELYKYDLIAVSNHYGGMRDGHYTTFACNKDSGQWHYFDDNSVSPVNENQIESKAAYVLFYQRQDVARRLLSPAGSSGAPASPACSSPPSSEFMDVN
In short: as §1

UniProt Q5T2D3 = biological target: T1, UniProt Q5T2D3
T1 sequence (whole entry): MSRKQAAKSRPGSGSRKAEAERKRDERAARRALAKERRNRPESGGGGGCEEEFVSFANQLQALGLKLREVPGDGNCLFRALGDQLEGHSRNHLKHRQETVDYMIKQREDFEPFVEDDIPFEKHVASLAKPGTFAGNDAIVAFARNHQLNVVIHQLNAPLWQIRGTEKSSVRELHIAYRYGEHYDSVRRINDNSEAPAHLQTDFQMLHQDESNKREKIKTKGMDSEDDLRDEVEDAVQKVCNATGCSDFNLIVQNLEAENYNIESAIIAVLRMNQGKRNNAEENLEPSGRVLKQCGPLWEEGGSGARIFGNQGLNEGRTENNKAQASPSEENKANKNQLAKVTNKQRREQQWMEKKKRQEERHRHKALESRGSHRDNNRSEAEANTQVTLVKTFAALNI
In short: as §1

UniProt Q8TE49 = biological target: T2, UniProt Q8TE49
T2 sequence (whole entry): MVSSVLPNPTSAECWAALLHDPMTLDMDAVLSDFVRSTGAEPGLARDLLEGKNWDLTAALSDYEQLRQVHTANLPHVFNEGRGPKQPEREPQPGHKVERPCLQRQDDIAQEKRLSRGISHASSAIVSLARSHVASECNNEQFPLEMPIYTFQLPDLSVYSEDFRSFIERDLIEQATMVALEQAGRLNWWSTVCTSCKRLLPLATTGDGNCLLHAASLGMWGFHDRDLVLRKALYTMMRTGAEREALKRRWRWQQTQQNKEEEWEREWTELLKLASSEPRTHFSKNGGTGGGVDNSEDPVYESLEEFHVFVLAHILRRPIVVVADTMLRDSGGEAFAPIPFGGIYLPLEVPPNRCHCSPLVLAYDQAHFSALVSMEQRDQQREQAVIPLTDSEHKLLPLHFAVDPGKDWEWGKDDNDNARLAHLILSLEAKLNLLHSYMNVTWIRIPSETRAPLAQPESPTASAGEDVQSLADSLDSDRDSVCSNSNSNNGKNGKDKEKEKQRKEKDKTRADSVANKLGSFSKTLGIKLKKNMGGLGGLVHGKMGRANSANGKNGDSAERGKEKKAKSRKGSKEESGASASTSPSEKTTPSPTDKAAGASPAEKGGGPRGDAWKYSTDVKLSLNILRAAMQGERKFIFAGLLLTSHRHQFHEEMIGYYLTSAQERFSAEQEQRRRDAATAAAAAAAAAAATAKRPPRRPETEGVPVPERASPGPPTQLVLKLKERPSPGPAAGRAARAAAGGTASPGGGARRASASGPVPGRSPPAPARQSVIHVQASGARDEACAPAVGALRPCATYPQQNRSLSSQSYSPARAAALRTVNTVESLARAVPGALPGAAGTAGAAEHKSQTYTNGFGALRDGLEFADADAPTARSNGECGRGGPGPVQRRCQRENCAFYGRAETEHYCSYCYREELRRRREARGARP
In short: as §1

UniProt Q9P2H5 = biological target: T3, UniProt Q9P2H5
T3 sequence (whole entry): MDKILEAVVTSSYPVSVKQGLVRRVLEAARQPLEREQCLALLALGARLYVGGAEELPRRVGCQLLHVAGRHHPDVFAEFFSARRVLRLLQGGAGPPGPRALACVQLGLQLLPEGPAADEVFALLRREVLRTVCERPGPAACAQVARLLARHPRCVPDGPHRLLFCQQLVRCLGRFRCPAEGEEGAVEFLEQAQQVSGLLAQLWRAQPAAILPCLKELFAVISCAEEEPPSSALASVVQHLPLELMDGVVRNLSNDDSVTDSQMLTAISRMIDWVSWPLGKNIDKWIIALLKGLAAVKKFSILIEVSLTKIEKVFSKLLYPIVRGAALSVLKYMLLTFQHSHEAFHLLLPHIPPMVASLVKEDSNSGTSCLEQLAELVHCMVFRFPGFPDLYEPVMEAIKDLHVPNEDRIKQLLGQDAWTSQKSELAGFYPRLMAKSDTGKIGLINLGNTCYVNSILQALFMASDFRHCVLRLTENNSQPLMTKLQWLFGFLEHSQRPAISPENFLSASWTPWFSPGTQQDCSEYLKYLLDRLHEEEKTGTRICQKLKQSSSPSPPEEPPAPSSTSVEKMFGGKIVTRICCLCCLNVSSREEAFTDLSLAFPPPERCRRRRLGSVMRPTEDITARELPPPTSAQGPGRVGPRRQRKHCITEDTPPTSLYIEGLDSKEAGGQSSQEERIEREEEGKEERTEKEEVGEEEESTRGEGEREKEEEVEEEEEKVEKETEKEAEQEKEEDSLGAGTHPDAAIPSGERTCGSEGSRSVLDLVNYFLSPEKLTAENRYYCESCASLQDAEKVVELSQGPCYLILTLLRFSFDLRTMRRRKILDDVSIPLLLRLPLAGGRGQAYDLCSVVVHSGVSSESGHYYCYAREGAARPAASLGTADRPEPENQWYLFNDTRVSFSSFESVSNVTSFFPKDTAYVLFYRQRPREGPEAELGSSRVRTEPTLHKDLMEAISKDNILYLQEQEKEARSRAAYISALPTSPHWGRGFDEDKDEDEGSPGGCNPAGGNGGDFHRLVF
In short: as §1

UniProt Q9UGI0 = biological target: T4, UniProt Q9UGI0
T4 sequence (whole entry): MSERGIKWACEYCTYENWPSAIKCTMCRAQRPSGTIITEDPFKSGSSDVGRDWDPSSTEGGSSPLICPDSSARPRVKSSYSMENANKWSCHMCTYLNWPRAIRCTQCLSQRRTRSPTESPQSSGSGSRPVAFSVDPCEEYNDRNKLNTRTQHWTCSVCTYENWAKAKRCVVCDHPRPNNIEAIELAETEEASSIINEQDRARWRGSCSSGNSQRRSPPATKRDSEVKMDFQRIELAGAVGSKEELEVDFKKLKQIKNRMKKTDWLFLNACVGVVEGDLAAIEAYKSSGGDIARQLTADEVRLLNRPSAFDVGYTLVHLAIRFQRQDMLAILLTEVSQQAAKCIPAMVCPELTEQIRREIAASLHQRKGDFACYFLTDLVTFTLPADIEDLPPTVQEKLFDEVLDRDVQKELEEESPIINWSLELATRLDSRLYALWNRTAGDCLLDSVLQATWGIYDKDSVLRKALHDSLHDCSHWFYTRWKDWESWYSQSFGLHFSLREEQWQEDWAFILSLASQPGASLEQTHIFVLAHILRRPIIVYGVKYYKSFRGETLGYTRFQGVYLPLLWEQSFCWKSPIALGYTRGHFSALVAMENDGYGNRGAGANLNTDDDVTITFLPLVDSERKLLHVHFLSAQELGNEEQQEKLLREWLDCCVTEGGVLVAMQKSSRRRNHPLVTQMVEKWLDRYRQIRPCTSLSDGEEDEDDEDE
In short: as §1

YOD1 = biological target: T5, YOD1 (UniProt Q5VVQ6)
T5 sequence (whole entry): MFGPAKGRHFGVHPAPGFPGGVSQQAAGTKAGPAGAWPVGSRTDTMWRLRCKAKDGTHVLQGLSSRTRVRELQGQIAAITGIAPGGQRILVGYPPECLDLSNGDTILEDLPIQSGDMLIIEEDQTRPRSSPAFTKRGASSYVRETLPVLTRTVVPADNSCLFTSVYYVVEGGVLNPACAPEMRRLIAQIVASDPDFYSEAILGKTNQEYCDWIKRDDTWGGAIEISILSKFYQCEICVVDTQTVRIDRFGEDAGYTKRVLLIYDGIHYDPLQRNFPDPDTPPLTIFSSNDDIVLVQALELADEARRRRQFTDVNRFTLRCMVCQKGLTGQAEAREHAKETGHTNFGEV
In short: as §1

Measured: log2 ratio of Biotin-Ahx-Ub-VS probe labelling

Chain of UniProt O00507 (O00507 whole entry, the tested form may be a part): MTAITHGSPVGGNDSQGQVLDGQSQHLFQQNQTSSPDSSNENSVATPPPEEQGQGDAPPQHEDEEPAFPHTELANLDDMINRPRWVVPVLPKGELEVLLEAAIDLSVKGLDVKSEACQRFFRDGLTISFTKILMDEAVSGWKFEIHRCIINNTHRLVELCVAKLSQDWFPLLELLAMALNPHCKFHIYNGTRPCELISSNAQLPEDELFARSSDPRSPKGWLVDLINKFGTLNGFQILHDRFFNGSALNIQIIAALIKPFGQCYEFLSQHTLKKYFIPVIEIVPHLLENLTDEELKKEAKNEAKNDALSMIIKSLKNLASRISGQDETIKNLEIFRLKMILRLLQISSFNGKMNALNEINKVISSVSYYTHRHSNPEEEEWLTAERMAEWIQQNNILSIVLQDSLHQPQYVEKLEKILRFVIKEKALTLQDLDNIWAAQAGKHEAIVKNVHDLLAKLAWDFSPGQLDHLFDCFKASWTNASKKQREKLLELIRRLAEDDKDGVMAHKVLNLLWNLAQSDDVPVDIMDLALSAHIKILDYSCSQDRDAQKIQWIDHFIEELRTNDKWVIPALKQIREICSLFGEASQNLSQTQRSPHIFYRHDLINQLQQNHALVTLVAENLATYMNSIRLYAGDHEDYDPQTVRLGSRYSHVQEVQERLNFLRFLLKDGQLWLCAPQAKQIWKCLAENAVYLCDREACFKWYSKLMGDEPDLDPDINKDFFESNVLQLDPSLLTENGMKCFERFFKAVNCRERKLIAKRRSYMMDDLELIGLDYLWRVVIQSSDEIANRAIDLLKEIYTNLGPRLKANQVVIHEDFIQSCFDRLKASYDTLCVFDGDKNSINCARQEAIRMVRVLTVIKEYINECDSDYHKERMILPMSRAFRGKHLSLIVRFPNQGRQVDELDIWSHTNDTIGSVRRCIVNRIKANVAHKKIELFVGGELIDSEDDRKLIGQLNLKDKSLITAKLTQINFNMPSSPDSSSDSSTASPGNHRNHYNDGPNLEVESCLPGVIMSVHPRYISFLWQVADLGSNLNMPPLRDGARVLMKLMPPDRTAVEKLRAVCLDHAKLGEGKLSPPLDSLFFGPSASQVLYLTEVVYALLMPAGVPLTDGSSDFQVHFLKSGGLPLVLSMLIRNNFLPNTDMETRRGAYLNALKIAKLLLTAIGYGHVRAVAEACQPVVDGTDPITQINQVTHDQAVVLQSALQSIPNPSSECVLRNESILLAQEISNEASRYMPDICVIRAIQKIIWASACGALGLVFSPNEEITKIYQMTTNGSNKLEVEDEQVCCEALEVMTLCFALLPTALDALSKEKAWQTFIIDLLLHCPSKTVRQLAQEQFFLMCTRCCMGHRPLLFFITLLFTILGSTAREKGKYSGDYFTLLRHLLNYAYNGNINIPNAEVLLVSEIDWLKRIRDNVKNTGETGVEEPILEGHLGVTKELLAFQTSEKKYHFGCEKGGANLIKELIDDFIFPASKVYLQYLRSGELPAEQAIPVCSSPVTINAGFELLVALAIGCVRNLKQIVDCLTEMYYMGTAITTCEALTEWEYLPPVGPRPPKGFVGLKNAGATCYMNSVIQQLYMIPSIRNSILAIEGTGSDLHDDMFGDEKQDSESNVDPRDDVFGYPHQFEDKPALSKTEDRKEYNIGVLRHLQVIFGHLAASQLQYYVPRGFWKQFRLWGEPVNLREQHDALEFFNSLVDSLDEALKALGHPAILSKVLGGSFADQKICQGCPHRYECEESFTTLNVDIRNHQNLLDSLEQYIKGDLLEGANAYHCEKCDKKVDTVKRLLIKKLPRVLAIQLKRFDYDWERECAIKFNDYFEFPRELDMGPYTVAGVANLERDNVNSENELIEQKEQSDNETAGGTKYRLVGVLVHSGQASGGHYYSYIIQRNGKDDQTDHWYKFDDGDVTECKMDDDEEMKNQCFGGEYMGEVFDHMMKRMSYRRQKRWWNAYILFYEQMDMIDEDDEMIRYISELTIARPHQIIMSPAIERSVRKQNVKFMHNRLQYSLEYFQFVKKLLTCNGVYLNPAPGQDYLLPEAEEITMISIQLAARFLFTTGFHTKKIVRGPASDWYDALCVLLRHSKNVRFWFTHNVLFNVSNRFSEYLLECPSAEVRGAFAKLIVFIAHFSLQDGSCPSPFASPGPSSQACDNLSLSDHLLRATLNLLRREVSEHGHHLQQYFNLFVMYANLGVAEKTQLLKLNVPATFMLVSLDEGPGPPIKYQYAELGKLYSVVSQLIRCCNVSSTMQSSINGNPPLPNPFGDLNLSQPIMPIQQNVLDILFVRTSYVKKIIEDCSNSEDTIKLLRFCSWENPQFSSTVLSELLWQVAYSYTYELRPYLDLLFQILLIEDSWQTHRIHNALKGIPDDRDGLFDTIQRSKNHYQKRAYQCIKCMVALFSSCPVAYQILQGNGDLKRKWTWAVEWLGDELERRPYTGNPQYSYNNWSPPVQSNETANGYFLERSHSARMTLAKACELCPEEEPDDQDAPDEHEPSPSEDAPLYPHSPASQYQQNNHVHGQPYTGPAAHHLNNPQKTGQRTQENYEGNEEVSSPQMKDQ

Cc1ccc(-c2nnc(C)[nH]2)c(NC(=O)CCl)c1
inactive: UniProt O00507 -0.0161 | UniProt P51784 0.126 | UniProt Q5T2D3 -0.148 | UniProt Q8TE49 -0.185 | UniProt Q9P2H5 0.245 | UniProt Q9UGI0 -0.97 | YOD1 -0.102

O=C(CCl)N1CCC(=C(F)CO)C1
inactive: UniProt O00507 0.605 | UniProt P51784 0.155 | UniProt Q5T2D3 0.0125 | UniProt Q8TE49 -0.47 | UniProt Q9P2H5 -0.115 | UniProt Q9UGI0 -0.16 | YOD1 0.406

Cc1ccc(CC(CO)CNC(=O)CCl)cc1 (stereo unspecified)
inactive: UniProt O00507 -0.3 | UniProt P51784 -0.172 | UniProt Q5T2D3 -0.293 | UniProt Q8TE49 -0.933 | UniProt Q9P2H5 -0.149 | UniProt Q9UGI0 -0.929 | YOD1 -0.164

Cl.O=C(CCl)NCCc1ncc(F)cc1F
inactive: UniProt O00507 0.000732 | UniProt P51784 -0.132 | UniProt Q5T2D3 -0.431 | UniProt Q8TE49 -0.85 | UniProt Q9P2H5 -0.675 | UniProt Q9UGI0 -0.786 | YOD1 -0.195

C[C@H]1CN(C(=O)CCl)CCN1C(=O)c1cnn(C)c1.Cl
inactive: UniProt O00507 0.326 | UniProt P51784 0.00812 | UniProt Q5T2D3 -0.292 | UniProt Q8TE49 -0.57 | UniProt Q9P2H5 -0.408 | UniProt Q9UGI0 0.189 | YOD1 0.0183

NC(=O)C(Cc1ccccc1)NC(=O)CCl (stereo unspecified)
inactive: UniProt O00507 0.191 | UniProt P51784 -0.0194 | UniProt Q5T2D3 -0.105 | UniProt Q8TE49 -0.102 | UniProt Q9P2H5 -0.193 | UniProt Q9UGI0 -0.398 | YOD1 0.0228

N#Cc1ccc(Cl)cc1NC(=O)CCl
inactive: UniProt O00507 -0.451 | UniProt P51784 0.0676 | UniProt Q5T2D3 -0.0728 | UniProt Q8TE49 -0.577 | UniProt Q9P2H5 0.0403 | UniProt Q9UGI0 -0.441 | YOD1 0.0565

CC(NC(=O)CCl)c1cccc2ccccc12 (stereo unspecified)
active: UniProt Q8TE49 -1.06
inactive: UniProt O00507 0.0439 | UniProt P51784 -0.0702 | UniProt Q5T2D3 -0.196 | UniProt Q9P2H5 -0.463 | UniProt Q9UGI0 -0.905 | YOD1 0.0311

From the supplement of paper PMC11732987, “Enantioselective OTUD7B fragment discovery through chemoproteomics screening and high-throughput optimisation” (Communications Chemistry, 2025)
